Reference: PubChem BioAssay AID2147 (National Center for Advancing Translational Sciences (NCATS), 2009)
In all, about 230,000 compounds went through this assay and about 3,600 (1.6%) were called active. Not shown: some 15% with an inconclusive outcome. The call rests on the fitted dose curve; in most records, active means well fitted inhibition curve with a large enough effect (not every such curve was filed as active); inconclusive means small, poorly fitted or top-dose-only effect, or another doubt; inactive means no such curve, though single readings can be large or run the other way. This excerpt belongs to a sample that is enriched for actives.

Target: Lysine-specific demethylase 4E (Homo sapiens) (UniProt B2RXH2)
Assay: qHTS Assay for Inhibitors of Human Jumonji Domain Containing 2E (JMJD2E)
Conditions: JMJD2E catalytic domain, FDH-coupled NADH fluorescence (FDH is formaldehyde dehydrogenase); series mostly up to 57.1 µM; activity change, negative = inhibition: at the top concentration
Excerpt: Assay Provider: Structural Genomics Consortium [SGC] Screening Center PI: Austin, C.P. Screening Center: NIH Chemical Genomics Center [NCGC] The fine interplay among methylation states of several lysine residues on the tails of histone proteins is a major determinant of the transcriptional state of the associated DNA coding regions and is commonly referred to as the histone code. Histone lysine demethylases catalyze the removal of methyl groups from methylated lysine sidechains on histones H3 and H4, thus antagonizing the reactions catalyzed by histone lysine methyltransferases. […] In search for novel inhibitors of JMJD2E demethylase, a member of the largest set of histone demethylases belonging to the Fe(II) and 2-oxoglutarate oxygenase (2OG) superfamily, we performed a quantitative high-throughput screen (Inglese 2006) by using an assay which utilizes a trimethylated peptide substrate corresponding to a fragment of histone H3 (sequence ARKme3STGGK) with detection of the formaldehyde co-product in real time by a formaldehyde dehydrogenase (FDH) coupled reaction. FDH catalyzes oxidation of formaldehyde to formic acid with the concomitant reduction of the non-fluorescent beta-nicotinamide adenine dinucleotide hydrate (NAD+) cofactor to the fluorescent NADH co-product. References: Inglese, J., Auld, D., Jadhav, A., Johnson, R., Simeonov, A., Yasgar, A., Zheng, W. and Austin, C. Proc Natl Acad Sci USA 2006, 103, 11473-11478. N. R. Rose, S. S. Ng, J. Mecinovic, B. M. Lienard, S. H. Bello, Z. Sun, M. A. McDonough, U. Oppermann and C. J. Schofield, J Med Chem, 2008, 51, 7053-7056. Sakurai, M., Rose, N., Schultz, L., Quinn, A., Jadhav, A., Ng, S., Oppermann, U., Schofield, C.J. and Simeonov, A. Mol BioSystems 2009, in press. S. Michael, D. Auld, C. Klumpp, A. Jadhav, W. Zheng, N. Thorne, C. Austin, J. Inglese and A. Simeonov, Assay Drug Dev Technol, 2008, 6, 637-657.
Reagents and Controls: Ferrous ammonium sulfate, (+)-sodium L-ascorbate, beta-nicotinamide adenine dinucleotide hydrate (NAD+), Tween-20, formaldehyde dehydrogenase from P. putida (FDH), and disodium 2-oxoglutarate were from Sigma (St. Louis, MO). Black solid-bottom 384-well or 1,536-well assay plates were from Greiner Bio-One (Monroe, NC). Enzyme was supplied by Prof. Udo Oppermann, SGC-Oxford. The catalytic domain of human JMJD2E (residues 1-337) was produced as an N-terminally His6-tagged protein in E. coli, and purified by Ni-affinity chromatography and size-exclusion chromatography, and stored in HEPES 50 mM/ NaCl 500 mM pH 7.5, as reported in Rose 2008. The trimethylated histone peptide substrate ARK(me3)STGGK was synthesized and HPLC-purified by the Tufts University Core Facility (Boston, MA). Substrate solution (Sakurai 2009) contained 50 uM ARK(me3)STGGK, 0.00025 U/uL FDH, 50 uM 2-oxoglutarate, 250 uM NAD+, 1 mM ascorbate, and 10 uM ferrous ammonium sulfate. Controls and plate map: Buffer (150 mM HEPES pH 7.5 containing 0.01% Tween-20) in columns 3 and 4 as negative control (no enzyme) and 100 nM JMJD2E final concentration in columns 1,2, and 5-48. Assay Steps: Enzyme and buffer solutions (3 uL) were dispensed into a 1,536-well Greiner black solid-bottom assay plate. The library compounds (23 nL) were transferred using a Kalypsys pintool equipped with 1,536-pin array. The plate was incubated at room temperature (15 min), and then a 1 uL aliquot of substrate solution was added to initiate the reaction. The plate was transferred to ViewLux imager where an initial reading using standard UV optics (Ex 340 nm, Em 450 nm) was obtained. The plate was then removed from the reader, incubated for 30 minutes at room temperature, and returned to the reader for a second fluorescence reading. A fully automated robotic screening system (Kalypsys Inc, San diego, CA) was used to perform the above steps as described previously (Michael 2008). […]
Further: nearly all actives have a fitted effect of over 50% in size.
Potency means the concentration at half of the fitted maximal effect.
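Wherever activity change, negative = inhibition is given: 0% = wells with enzyme and -100% = buffer wells without enzyme.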

Chain of Lysine-specific demethylase 4E (Homo sapiens) (B2RXH2 1-337 limits assumed): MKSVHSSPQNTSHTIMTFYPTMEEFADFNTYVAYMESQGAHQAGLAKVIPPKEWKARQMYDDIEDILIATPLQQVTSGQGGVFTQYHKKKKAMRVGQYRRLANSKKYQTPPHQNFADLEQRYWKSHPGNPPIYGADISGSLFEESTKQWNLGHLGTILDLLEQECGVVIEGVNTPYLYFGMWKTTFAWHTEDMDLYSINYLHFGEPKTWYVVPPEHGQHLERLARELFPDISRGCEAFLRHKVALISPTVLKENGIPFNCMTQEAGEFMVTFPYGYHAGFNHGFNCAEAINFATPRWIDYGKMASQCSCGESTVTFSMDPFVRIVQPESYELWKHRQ

Compound	activity change, negative = inhibition	Potency
COc1cccc(/C=N\NC(=O)C2=NNC(=O)C2C)c1O (stereo not given)	–	7.08 µM (active)
Cn1c(CSCC(=O)Nc2ccccc2)nnc1SCc1ccccc1	-1.73% (inactive)	–
Cc1oc(C(N)=O)cc1COc1ccc(C(N)=O)cc1	-2.19% (inactive)	–
CCOc1ccccc1N=C1NC(=O)CS1	2.61% (inactive)	–
Cn1c(=O)c2c(-c3cccc(Br)c3)c(C#N)c(N)nc2n(C)c1=O	2.47% (inactive)	–
O=C(CSc1nc(O)c(Cc2ccccc2)c(=O)[nH]1)Nc1nc2c(s1)CCCC2	8.09% (inactive)	–
CN(C)c1cc(-c2ccc(F)cc2)oc(=O)c1Cl	1.02% (inactive)	–
COc1ccc(N2CCN(Cc3ccc(Br)s3)CC2)cc1	–	14.1 µM (active)
OCCC1CN(Cc2ccc(Oc3ncccn3)cc2)CCN1CCc1ccccc1 (stereo not given)	-5.89% (inactive)	–
O=C(Cn1nnc(N2CCCCC2)n1)c1ccc(Cl)c(Cl)c1	1.01% (inactive)	–
Cc1ccc(NC(=S)NCCN2CCOCC2)cc1	-5.61% (inactive)	–
O=C(COC(=O)c1ccc(S(=O)(=O)Nc2ccccc2)cc1)NCC1CCCO1 (stereo not given)	3.36% (inactive)	–
COc1ccccc1C(=O)CSc1cccc[n+]1[O-]	-5.39% (inactive)	–
O=c1c(-c2ccc(Cl)cc2)[n+]([O-])c2ccccc2n1OCc1nc2ccccc2[nH]1	-4.14% (inactive)	–
O=C(COc1ccc([N+](=O)[O-])cc1Cl)Nn1cnnc1	-3.14% (inactive)	–
NCCCCCC(=O)N/N=C/c1ccc2nccnc2c1	-4.08% (inactive)	–
CCCN1C(=O)C(Cc2nc3ccccc3c(=O)n2-c2ccccc2)c2cc(C)ccc21 (stereo not given)	-3.33% (inactive)	–
COc1ccc(CCC(=O)c2c(O)cc(OC3OC(CO)C(O)C(O)C3O[C@@H]3OC(C)C(O)C(O)C3O)cc2O)cc1O (stereo not given in full)	-3.34% (inactive)	–
CCCN(C/C=C\I)[C@@H]1CCc2cccc(O)c2C1	–	28.2 µM (active)
CC(C)(C)c1ccc(/C=C2\Oc3c(ccc(O)c3CN3CCN(CCO)CC3)C2=O)cc1	–	14.1 µM (active)
CC(=O)c1nnn(-c2ccc(Cl)cc2C#N)c1C	2% (inactive)	–
CCn1c2ccccc2c2cc(NC(=O)Nc3ccc([N+](=O)[O-])cc3C)ccc21	-7.5% (inactive)	–
COc1ccc(-c2csc(Nc3ccccn3)n2)cc1	1.24% (inactive)	–
COc1c(O)cc2oc(-c3ccc(O)c(O)c3)cc(=O)c2c1O	–	10 µM (active)
CCOC(=O)C1CCN(CCC(=O)Nc2cccc(C)c2)CC1	7.65% (inactive)	–
COc1ccc(N(Cc2ccccc2)S(=O)(=O)c2cccc(C(=O)O)c2)cc1	-0.26% (inactive)	–
Nc1nc(Nc2ccccc2)nc(NCCO)c1[N+](=O)[O-]	0.417% (inactive)	–
CCOC(=O)C1=C(c2ccccc2)NC(=S)NC1c1ccc(Cl)cc1 (stereo not given)	-5.72% (inactive)	–

Compound	activity change, negative = inhibition	Potency
Cc1nnsc1C(=O)N/N=C/c1ccccc1Cl	2.37% (inactive)	–
COC(=O)c1cc(C(=O)CSc2nc(C)cc(C)n2)ccc1O	-28.2% (inactive)	–
COc1ccc(CNC(=O)CCC(=O)Nc2nnc(C(C)C)s2)cc1	-15.9% (inactive)	–
CC(C)C1N=C2c3ccccc3N=C(SCC(=O)c3ccc(O)c(O)c3)N2C1=O (stereo not given)	–	25.1 µM (active)
COc1ccc(C(C[N+](=O)[O-])n2nc(C)cc2C)cc1 (stereo not given)	-17.4% (inactive)	–
COc1ccccc1OCC(=O)O/N=C(\N)c1ccccn1	-4.76% (inactive)	–
CC1OC(OCC2OC(Oc3c(-c4ccc(O)c(O)c4)oc4cc(O)cc(O)c4c3=O)C(O)C(O)C2O)[C@@H](O)C(O)C1O (stereo not given in full)	–	7.08 µM (active)
CCOC(=O)NC(=O)/C(C#N)=C\c1ccccc1	8.09% (inactive)	–
CCN(CC)CCNC(=O)c1sc2ncn(CC(=O)Nc3ccc(C)c(Cl)c3)c(=O)c2c1C	-11.2% (inactive)	–
CN(c1ccccn1)c1ncnc2[nH]ncc12	-4.74% (inactive)	–
COc1ccc(Cc2nnc(N/N=C/c3ccccc3O)[nH]c2=O)cc1OC	–	6.31 µM (active)
O=[N+]([O-])c1ccc(C=Nc2ccc(Cl)cc2Cl)s1	–	22.4 µM (active)
CC(C)(C)C(=O)OCc1nc(-c2ccc(O)c(O)c2)cs1	–	12.6 µM (active)
Cc1cc(N2CCN(c3ccccc3)CC2)nc(N2CCOCC2)n1	3.11% (inactive)	–
Cc1cccc(-n2cc(CN3CCN(C(=O)c4ncn[nH]4)CC3)c(-c3cccc(F)c3)n2)c1	8.66% (inactive)	–
CCOC(=O)N1CCN(C(=O)c2cn(C)c3ccc(S(=O)(=O)N4CCCC4)cc3c2=O)CC1	-0.344% (inactive)	–
CC(C)(C)C(=O)Nc1c(Br)c(C2CC2)nn1-c1ccccc1	3.79% (inactive)	–
CN(CC(O)COc1ccc(S(=O)(=O)N2CCOCC2)cc1Cl)C1CCCCC1 (stereo not given)	12.2% (inactive)	–
O=c1[nH]c(CSc2ccccc2)nc2c1oc1ccccc12	-0.198% (inactive)	–
COc1ccc(CCNC(=O)CCCCn2c(=O)[nH]c3ccccc3c2=O)cc1OC	3.97% (inactive)	–
Cc1c(Cl)cccc1NC(=S)N(Cc1ccccc1)Cc1cccnc1	4.24% (inactive)	–
c1ccc(Nc2n[nH]nc2-c2ccccc2)cc1	-1.65% (inactive)	–
NC(=O)C1(C(N)=O)OC1c1ccc(Cl)cc1Cl (stereo not given)	0.802% (inactive)	–
O=C(Nc1ccc(F)cc1)c1cc2c(s1)CCCC2	0.588% (inactive)	–
CCCc1nc2ccccc2c(=O)n1/N=C/c1ccc(O)c(O)c1	–	12.6 µM (active)
CCOC(=O)c1cn[nH]c1NC(=S)Nc1ccccc1	-9.9% (inactive)	–
COC(=O)C1=C(C)OC(N)=C(C#N)C1c1cc(OC)ccc1OC (stereo not given)	2.33% (inactive)	–
